For assay [1], the target named is Sentrin-specific protease 8 (Homo sapiens) (UniProt Q96LD8). Description: SENP8 protease inhibitors, retest, confirmation, biochemical, luminescence, single concentration (AID 488912;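 active means mean inhibition across replicates above about 50%, limit read from the data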). The note with it: Recombinant SENP8, Z-RLRGG-aminoluciferin luminescence, 60 min; at 12.5 µM; stronger effect = higher value.
In assay [2] the target is Sentrin-specific protease 6 (Homo sapiens) (UniProt Q9GZR1). Description: SENP6 protease inhibitors, confirmation, biochemical, luminescence, single concentration (AID 488915). The note with it: recombinant SENP6, Z-RLRGG-aminoluciferin luminescence; at 12.5 µM; stronger effect = higher value.
In assay [3] the target is Sentrin-specific protease 7 (Homo sapiens) (UniProt Q9BQF6). As to the kind of experiment: SENP7 protease inhibitors, retest, confirmation, biochemical, luminescence, single concentration (AID 488917). The note with it: recombinant SENP7, Z-RLRGG-aminoluciferin luminescence, 40 min; at 12.5 µM; stronger effect = higher value.
Assay [4] concerns the target Caspase-3 (Homo sapiens) (UniProt P42574). Description: caspase-3 protease inhibitors, confirmation, selectivity assay for SENP inhibitor project, biochemical, single concentration (AID 488918;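 active means mean inhibition above about 50%, limit read from the data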;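 further: plate controls were enzyme with DMSO for no effect and wells without caspase-3 for full effect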). The note with it: purified caspase-3, Z-DEVD-aminoluciferin luminescence, 60 min; at 12.5 µM; stronger effect = higher value.
Assay [5] in a line: luciferase luminescence interference by compounds, confirmation, artefact control for SENP inhibitor project, biochemical, single concentration, SENP8 reaction pre-completed (AID 488919;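 active means mean inhibition above about 50% when retested at one dose, limit read from the data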;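 further: plate controls were DMSO wells with completed reaction for no effect and substrate without enzyme for full effect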). The note with it: Pre-incubated SENP8/Z-RLRGG-aminoluciferin, at 12.5 µM, stronger effect = higher value.

Some of the results follow. Calls of active or inactive are those of the source.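 How the source made its calls, unless noted: active means mean inhibition above about 50% in the one-dose retest (limit read from the data); inactive means the rest.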

Sentrin-specific protease 7 (Homo sapiens), sequence (Q9BQF6 706-1050 limits assumed): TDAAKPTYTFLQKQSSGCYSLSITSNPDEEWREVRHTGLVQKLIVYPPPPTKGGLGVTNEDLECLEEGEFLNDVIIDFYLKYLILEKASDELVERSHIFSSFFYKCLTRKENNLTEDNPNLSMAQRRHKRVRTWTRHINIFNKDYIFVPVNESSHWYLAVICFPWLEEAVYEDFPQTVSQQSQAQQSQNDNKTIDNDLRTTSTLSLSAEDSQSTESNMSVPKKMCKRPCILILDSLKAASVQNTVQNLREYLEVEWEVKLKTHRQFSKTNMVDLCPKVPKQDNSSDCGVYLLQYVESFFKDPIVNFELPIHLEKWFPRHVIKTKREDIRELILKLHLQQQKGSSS
Sentrin-specific protease 6 (Homo sapiens), sequence (Q9GZR1 628-1112 limits assumed): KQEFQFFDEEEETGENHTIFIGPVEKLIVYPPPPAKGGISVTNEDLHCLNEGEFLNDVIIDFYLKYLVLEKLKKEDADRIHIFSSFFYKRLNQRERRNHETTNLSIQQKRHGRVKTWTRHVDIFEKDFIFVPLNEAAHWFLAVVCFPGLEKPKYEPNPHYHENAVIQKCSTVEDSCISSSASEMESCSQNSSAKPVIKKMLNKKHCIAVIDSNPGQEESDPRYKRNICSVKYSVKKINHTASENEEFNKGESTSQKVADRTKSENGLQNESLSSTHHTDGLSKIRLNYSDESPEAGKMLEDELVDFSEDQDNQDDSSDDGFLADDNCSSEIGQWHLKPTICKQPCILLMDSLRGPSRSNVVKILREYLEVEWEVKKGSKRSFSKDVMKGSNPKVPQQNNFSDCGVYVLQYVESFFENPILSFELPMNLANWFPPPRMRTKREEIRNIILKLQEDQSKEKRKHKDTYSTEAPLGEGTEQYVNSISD
Sentrin-specific protease 8 (Homo sapiens), sequence (Q96LD8 whole entry, looked up): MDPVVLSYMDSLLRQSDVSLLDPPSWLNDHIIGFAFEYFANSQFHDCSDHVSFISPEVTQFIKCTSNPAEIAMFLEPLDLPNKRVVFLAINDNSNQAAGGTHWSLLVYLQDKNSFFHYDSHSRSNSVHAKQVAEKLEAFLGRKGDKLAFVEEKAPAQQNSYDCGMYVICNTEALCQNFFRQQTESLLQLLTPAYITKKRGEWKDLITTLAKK
Caspase-3 (Homo sapiens), sequence (P42574 28-227 limits assumed): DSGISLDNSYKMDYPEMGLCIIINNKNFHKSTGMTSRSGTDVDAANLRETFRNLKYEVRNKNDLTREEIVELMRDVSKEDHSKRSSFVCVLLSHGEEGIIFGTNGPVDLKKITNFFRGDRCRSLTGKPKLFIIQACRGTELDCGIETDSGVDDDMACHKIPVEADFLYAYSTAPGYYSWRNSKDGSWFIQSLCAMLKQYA

On to `O=C(NC(=O)c1ccccc1)Nc1ccccc1O`, for which the inhibition (in general, the change of the read-out against control, counted positive when it falls) in assay [1] was -10% (inactive); in assay [2] it was 6.3% (inactive); in assay [3] it was 69.7% (active); in assay [4], 73.3% (active); in assay [5], 23.8% (inactive).
`COc1cccc(C(=O)Nc2nc3ccc(S(C)(=O)=O)cc3s2)c1`: the inhibition is 4.4% (inactive) in assay [1]; 86.4% (active) in assay [2]; 98.9% (active) in assay [3]; 89.2% (active) in assay [4]; 73.5% (active) in assay [5].
For `Cc1cccc(OCC(=O)Nc2ccccc2F)c1`, the inhibition is 20.8% (inactive) in assay [1]; 30.1% (inactive) in assay [2]; 72.8% (active) in assay [3]; 62.7% (active) in assay [4]; 35.2% (inactive) in assay [5].
`CCCCOc1ccc(-c2nnc(-c3ccco3)o2)cc1`: the inhibition is 37.7% (inactive) in assay [1]; 44.6% (inactive) in assay [2]; 41.1% (inactive) in assay [3]; 12.6% (inactive) in assay [4]; 2% (inactive) in assay [5].
In the same order, the values of `O=C(Nc1cc2ccccc2oc1=O)C1CCCCC1` are 8.2% (inactive), 4.9% (inactive), 19.1% (inactive), 20.1% (inactive) and 3.7% (inactive).
The like results for `Cc1ccc(-n2cc3ccc([N+](=O)[O-])cc3n2)cc1` were, in that order, -5.1% (inactive), 20.7% (inactive), 61.5% (active), 18.7% (inactive) and -2.9% (inactive).
In the case of `Brc1ccccc1C1Nc2cccc3cccc(c23)N1`, the inhibition in assay [1] was -7.3% (inactive); in assay [2], 3.3% (inactive); in assay [3], -9.3% (inactive); in assay [4], 1.1% (inactive); in assay [5], 3.4% (inactive).
As for `Brc1ccc2nc(N3CCCC3)sc2c1`, the inhibition in assay [1] is 83.5% (active); in assay [2], 95.8% (active); in assay [3] it was 102% (active); in assay [4], 81.3% (active); in assay [5], 38.6% (inactive).
As for `COc1ccc(C(CC(=O)c2ccccc2)S(=O)(=O)c2ccccc2)cc1` (stereo not given), the inhibition in assay [1] is 25% (inactive); in assay [2], 33.4% (inactive); in assay [3], 30.3% (inactive); in assay [4] it was 9% (inactive); in assay [5], 4.7% (inactive).
Consider `FC(F)(F)c1ccnc(Oc2ccc(C3=NCCS3)cc2)c1`, for which the inhibition is 36.3% (inactive) in assay [1]; 42.8% (inactive) in assay [2]; 53.1% (active) in assay [3]; 29.9% (inactive) in assay [4]; 17% (inactive) in assay [5].
As for `COc1ccc(C(=O)Nc2ccc(C3(C#N)CCCC3)cc2)cc1OC`, the inhibition in assay [1] is 93% (active); in assay [2] it was 93.6% (active); in assay [3], 101% (active); in assay [4] it was 91.9% (active); in assay [5], 83.2% (active).
In the same order, the values of `CCSc1nnc(NC(=O)c2ccc(C)cc2)s1` are 33.7% (inactive), 23.5% (inactive), 51.1% (active), 27.1% (inactive) and 2% (inactive).
In the same order, the values of `O=C(Nc1ccccc1F)c1ccc2c(c1)OCO2` are 72% (active), 66.7% (active), 90.9% (active), 89.4% (active) and 69.1% (active).
Take `COc1cccc(C(=O)c2cc3ccc(O)cc3oc2=O)c1`: the inhibition in assay [1] was 98.7% (active); in assay [2], 100% (active); in assay [3], 103% (active); in assay [4], 98.7% (active); in assay [5] it was 98% (active).
`COCCn1nnnc1C(c1cc2ccc(OC)cc2[nH]c1=O)N1CCc2ccccc2C1` (stereo not given): the inhibition is 12.6% (inactive) in assay [1]; 23% (inactive) in assay [2]; 2.5% (inactive) in assay [3]; 1% (inactive) in assay [4]; -2% (inactive) in assay [5].
`COc1cc(NC(=O)COC(=O)c2ccc([N+](=O)[O-])s2)cc(OC)c1OC`: the inhibition is 79.5% (active) in assay [1]; 86.7% (active) in assay [2]; 45.8% (inactive) in assay [3]; 18.4% (inactive) in assay [4]; 0.3% (inactive) in assay [5].
In the same order, the values of `Nc1[nH][nH]c(=O)c1N=Nc1ccc2c(c1)OCO2` are 41.3% (inactive), 39.2% (inactive), 67.3% (active), 74% (active) and 12% (inactive).
In the same order, the values of `CC(C)(C)c1ccc(NC(=O)NCc2ccco2)cc1` are -28.3% (inactive), -17.7% (inactive), -5.7% (inactive), -5.5% (inactive) and -7.2% (inactive).
In the same order, the values of `COc1ccc(Cc2nnc(SCC(=O)c3cccc([N+](=O)[O-])c3)n2C)cc1` are -3.9% (inactive), 1.7% (inactive), 6.9% (inactive), 4.6% (inactive) and -2.3% (inactive).
On to `O=C(Nc1ccncc1)c1cc2ccccc2o1`, for which the inhibition was 49.1% (inactive) in assay [1]; 44% (inactive) in assay [2]; 76.1% (active) in assay [3]; 75.6% (active) in assay [4]; 49.3% (inactive) in assay [5].
With `O=C(Nc1nnc(SCc2ccccc2)s1)c1ccco1`, the inhibition in assay [1] is 6.7% (inactive); in assay [2] it was 40.5% (inactive); in assay [3] it was 23.6% (inactive); in assay [4], 61.1% (active); in assay [5], 13.1% (inactive).
The like results for `CCCCSc1nnc(-c2ccc(C)cc2)o1` were, in that order, 19.5% (inactive), 60.5% (active), 85.3% (active), 55% (active) and 23.2% (inactive).
Take `Cc1c(Cl)cccc1NC(=O)Nc1ccc(C(=O)N2CCCC2)cc1`: the inhibition in assay [1] was 20.5% (inactive); in assay [2], 43% (inactive); in assay [3] it was 77.1% (active); in assay [4], 60.3% (active); in assay [5], 11.4% (inactive).

The values above are taken from PubChem BioAssay.
